Consider 8 molecules from PubChem BioAssay.

Calls of active or inactive are those of the source.

For one assay, the target named is Albumin (Bos taurus) (UniProt P02769). Put plainly: bovine serum albumin binders on microarray, profiling panel, artefact control for SMM control protein annotation, biochemical, small-molecule microarray, Alexa647 label, 635/667 nm fluorescence (AID 1118).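 Further: score merges 667 nm emission intensity and signal-to-noise per printed compound spot.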 The settings on record: BSA-A647 binding, fluorescence 635 nm, higher = more signal.
Chain of Albumin (Bos taurus) (P02769 whole entry, looked up): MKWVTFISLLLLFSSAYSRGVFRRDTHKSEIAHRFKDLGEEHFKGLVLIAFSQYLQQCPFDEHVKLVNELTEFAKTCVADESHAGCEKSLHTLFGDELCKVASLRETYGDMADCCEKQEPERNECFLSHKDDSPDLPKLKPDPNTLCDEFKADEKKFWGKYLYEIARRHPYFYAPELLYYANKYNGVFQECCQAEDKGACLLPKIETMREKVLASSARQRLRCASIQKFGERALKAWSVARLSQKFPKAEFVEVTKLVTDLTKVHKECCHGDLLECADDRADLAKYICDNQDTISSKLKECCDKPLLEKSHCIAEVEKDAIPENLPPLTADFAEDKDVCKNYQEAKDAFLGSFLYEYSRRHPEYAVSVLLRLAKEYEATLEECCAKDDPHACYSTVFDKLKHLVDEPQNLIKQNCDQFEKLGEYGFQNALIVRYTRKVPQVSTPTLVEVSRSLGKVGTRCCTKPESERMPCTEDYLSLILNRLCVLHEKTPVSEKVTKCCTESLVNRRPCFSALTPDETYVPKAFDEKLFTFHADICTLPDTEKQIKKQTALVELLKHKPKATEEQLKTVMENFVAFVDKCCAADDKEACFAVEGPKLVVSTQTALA
Assay [1] is described as follows: small-molecule microarray binders of probe aXIP, primary screen, biochemical, NeuroSMM set, 635/667 nm fluorescence (AID 1119).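 Further: probe is the protein aXip251-270 applied at 1 µg/mL to compound-printed slides; binding of probe to printed compounds measured as 667 nm fluorescence plus signal to noise.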 The settings on record: higher = more signal, called active from +8 up or from −8 down.
A short description of assay [2]: small-molecule binders of probe aNOTCH3, primary screen, biochemical, small-molecule microarray, 635/667 nm fluorescence (AID 1120).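 Further: probe is a biotin-tagged antibody raised against NOTCH3 rather than NOTCH3 protein; score merges spot fluorescence near 667 nm with spot signal to noise.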 The settings on record: higher = more signal.
A short description of assay [3]: small-molecule binders of probe aNOTCH2, primary screen, biochemical, small-molecule microarray, 635/667 nm fluorescence (AID 1121).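 Further: score merges feature fluorescence read at 667 nm with its signal to noise.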 The following applies: higher = more signal.
For assay [4], the target named is Carbonic anhydrase 2 (Homo sapiens) (UniProt P00918). Kind of assay: CAII small-molecule binders, profiling panel, biochemical, small-molecule microarray, Alexa647-labelled CAII (AID 1122). The settings on record: CAII-A647 binding fluorescence, higher = more signal.
Assay [5] is described as follows: COS7 lysate on small-molecule microarray, probe aHis, 635 nm (AID 1123).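 Further: z-score combines 667nm fluorescence intensity with signal-to-noise per printed compound spot.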 The settings on record: COS7 cell lysate, fluorescence, higher = more signal.
The nature of assay [6]: compound binding in COS7 lysate, probe aLAP1, primary screen, cell lysate, small-molecule microarray (AID 1124).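 Further: lysate comes from COS7 cells expressing LAP1 and is applied at 0.3 µg/mL; score merges spot fluorescence near 667 nm with signal-to-noise over triplicate slides.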 The following applies: probe aLAP1, fluorescence, higher = more signal.
The test system of a further assay is Sam68 (KHDRBS1). Kind of assay: Sam68 small-molecule binders, primary screen, biochemical, small-molecule microarray, 635 nm fluorescence (AID 1125).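 Further: score merges 667 nm channel intensity with signal to noise over triplicate slides.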 The settings on record: small-molecule microarray binding, higher = more signal.
Assay [7] has as its system Chordin-like protein 2 (CHRDL2). Put plainly: CHRDL2 small-molecule binders, primary screen, biochemical, small-molecule microarray, 635 nm fluorescence (AID 1126).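 Further: printed compound slides probed with Chrdl2 protein at 4 µg/mL for 1 h at 4 C; score merges 667 nm emission intensity with signal to noise over three replicate slides.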 The settings on record: small-molecule microarray binding, fluorescence 635 nm; higher = more signal.
For assay [8], the target named is Concanavalin-A (Canavalia ensiformis) (UniProt P02866). Put plainly: ConA small-molecule binders, primary screen, artefact control for SMM control protein annotation, biochemical, small-molecule microarray, Alexa647 label, 635 nm (AID 1127).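 Further: z combines 667 nm emission intensity with signal-to-noise across three replicate slides.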 The settings on record: ConA-A647 binding fluorescence, higher = more signal.
Chain of Concanavalin-A (Canavalia ensiformis) (P02866 whole entry, looked up): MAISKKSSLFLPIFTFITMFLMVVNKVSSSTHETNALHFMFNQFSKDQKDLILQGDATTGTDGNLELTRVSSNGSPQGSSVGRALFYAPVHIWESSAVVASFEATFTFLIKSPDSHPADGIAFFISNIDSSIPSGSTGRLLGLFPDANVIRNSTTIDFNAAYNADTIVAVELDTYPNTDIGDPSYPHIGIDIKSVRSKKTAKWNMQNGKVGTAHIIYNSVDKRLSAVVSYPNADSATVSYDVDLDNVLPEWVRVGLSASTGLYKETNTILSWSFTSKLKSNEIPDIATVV
The nature of assay [9]: anti-His antibody binders, primary screen, artefact control for SMM control protein annotation, biochemical, small-molecule microarray, 635 nm fluorescence (AID 1128).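 Further: score merges feature fluorescence with signal-to-noise for each printed compound spot.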 The settings on record: anti-His Alexa647 antibody binding, higher = more signal.
In assay [10] the test system is Human papillomavirus type 1a E7 protein (residues 1-88). Put plainly: HPV1a E7 small-molecule binders, primary screen, biochemical, small-molecule microarray, residues 1-88, 635 nm (AID 1129). The following applies: small-molecule microarray binding, fluorescence 635 nm; higher = more signal.
Assay [11] addresses Focal adhesion kinase 1 (Homo sapiens) (UniProt Q05397). Put plainly: small-molecule microarray binders of FAK, primary screen, biochemical, 635/667 nm fluorescence, BSA, DTT (AID 1130).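 Further: composite of spot emission at 667 nm and signal to noise over triplicate slides.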 The following applies: PTK2 binding, 635 nm fluorescence, higher = more signal.
Assay [12] deals with Fibrinogen (Alexa647-labelled). Put plainly: fibrinogen binders on compound microarrays, profiling panel, artefact control for SMM control-protein annotation, biochemical, small-molecule microarray, 635/667 nm fluorescence (AID 1131).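 Further: z-score merges 667 nm fluorescence with per-spot signal-to-noise over triplicate slides.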 The following applies: fibrinogen-A647 binding fluorescence, higher = more signal.
In assay [13] the target is Follistatin (Homo sapiens) (UniProt P19883). Kind of assay: follistatin binders on small-molecule microarrays, primary screen, biochemical, small-molecule microarray, 635/667 nm fluorescence (AID 1132). The following applies: FST binding, 635 nm fluorescence, higher = more signal.
Chain of Follistatin (Homo sapiens) (P19883 whole entry, looked up): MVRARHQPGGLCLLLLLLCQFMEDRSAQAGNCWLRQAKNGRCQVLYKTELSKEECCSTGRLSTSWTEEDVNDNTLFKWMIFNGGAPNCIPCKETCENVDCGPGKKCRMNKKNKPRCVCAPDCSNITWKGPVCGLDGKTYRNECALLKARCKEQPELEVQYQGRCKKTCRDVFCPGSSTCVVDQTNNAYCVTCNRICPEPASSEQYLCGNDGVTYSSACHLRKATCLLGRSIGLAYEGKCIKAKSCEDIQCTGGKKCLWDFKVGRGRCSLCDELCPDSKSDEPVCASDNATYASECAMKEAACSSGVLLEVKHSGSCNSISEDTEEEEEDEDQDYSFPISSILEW
The target of assay [14] is Fibroblast growth factor 2 (Homo sapiens) (UniProt P09038). Kind of assay: FGF2 binders on small-molecule microarrays, primary screen, biochemical, small-molecule microarray, 635/667 nm fluorescence (AID 1133). The following applies: small-molecule microarray binding, FGF2, fluorescence 635/667; higher = more signal.
Chain of Fibroblast growth factor 2 (Homo sapiens) (P09038 whole entry, looked up): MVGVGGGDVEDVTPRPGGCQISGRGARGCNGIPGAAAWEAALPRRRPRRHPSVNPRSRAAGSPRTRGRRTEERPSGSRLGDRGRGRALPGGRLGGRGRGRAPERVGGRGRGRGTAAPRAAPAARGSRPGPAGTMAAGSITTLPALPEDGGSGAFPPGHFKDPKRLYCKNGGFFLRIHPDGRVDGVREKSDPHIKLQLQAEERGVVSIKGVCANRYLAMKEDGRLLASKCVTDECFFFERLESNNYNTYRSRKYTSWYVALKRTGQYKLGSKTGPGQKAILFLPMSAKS
Assay [15] in a line: mitochondrial membrane potential change in A549 cells, profiling panel, cell-based, JC-1 fluorescence, basal, 24 h, 100 nL (AID 1138).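 Further: A549 lung adenocarcinoma cells under basal conditions with no added stimulus; test concentration not given here.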 The following applies: higher = more signal.
In another assay the test system is Lefty1. Put plainly: Lefty1 binders on small-molecule microarrays, primary screen, biochemical, small-molecule microarray, 635/667 nm fluorescence (AID 1139). The settings on record: small-molecule microarray binding, fluorescence 635/667; higher = more signal.
For assay [16], the system named is wheat germ agglutinin (Triticum aestivum), Alexa647-labelled. Kind of assay: wheat germ agglutinin binders on compound microarrays, profiling panel, artefact control for SMM control-protein annotation, biochemical, small-molecule microarray, 635/667 nm fluorescence (AID 1140).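 Further: score merges 667 nm feature emission with signal to noise over triplicate slides.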 The following applies: WGA-A647 binding, 635 nm fluorescence, higher = more signal.
Assay [17] addresses Luciferin 4-monooxygenase (Photinus pyralis) (UniProt P08659). Kind of assay: firefly luciferase enzyme inhibitors, primary screen, biochemical, luminescence, purified enzyme, 2006 set (AID 1141).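 Further: cell-free assay with purified firefly luciferase at 100 ng per well in PBS; test concentration not given here.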 The following applies: SteadyGlo luminescence, 30 min, higher = more signal, called active from +8 up or from −8 down.

Chain of Focal adhesion kinase 1 (Homo sapiens) (Q05397 whole entry, looked up): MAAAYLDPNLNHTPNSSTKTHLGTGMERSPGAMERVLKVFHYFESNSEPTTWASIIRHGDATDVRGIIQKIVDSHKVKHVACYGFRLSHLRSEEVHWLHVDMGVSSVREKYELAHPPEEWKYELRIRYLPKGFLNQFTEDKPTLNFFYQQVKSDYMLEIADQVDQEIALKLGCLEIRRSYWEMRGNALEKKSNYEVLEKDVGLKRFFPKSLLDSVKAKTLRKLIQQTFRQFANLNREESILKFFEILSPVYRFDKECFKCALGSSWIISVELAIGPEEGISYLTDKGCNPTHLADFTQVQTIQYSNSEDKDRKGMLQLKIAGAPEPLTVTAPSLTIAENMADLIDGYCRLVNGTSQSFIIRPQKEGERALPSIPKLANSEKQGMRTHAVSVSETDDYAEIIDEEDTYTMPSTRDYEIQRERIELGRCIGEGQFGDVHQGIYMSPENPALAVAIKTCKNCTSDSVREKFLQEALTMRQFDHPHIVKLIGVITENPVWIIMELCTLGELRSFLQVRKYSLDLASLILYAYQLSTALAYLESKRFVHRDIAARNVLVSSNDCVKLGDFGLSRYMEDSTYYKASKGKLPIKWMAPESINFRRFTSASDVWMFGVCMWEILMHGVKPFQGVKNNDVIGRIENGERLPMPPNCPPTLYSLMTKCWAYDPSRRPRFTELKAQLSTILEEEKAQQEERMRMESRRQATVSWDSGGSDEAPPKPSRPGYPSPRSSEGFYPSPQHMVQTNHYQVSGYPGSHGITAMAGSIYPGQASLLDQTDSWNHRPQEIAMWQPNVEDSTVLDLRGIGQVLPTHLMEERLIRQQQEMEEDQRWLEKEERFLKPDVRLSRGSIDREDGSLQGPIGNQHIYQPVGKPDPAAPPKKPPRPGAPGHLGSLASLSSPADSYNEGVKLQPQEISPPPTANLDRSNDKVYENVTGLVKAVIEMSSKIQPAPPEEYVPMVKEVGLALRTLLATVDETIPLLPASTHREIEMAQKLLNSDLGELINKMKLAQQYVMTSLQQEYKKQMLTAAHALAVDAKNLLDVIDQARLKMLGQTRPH
Chain of Luciferin 4-monooxygenase (Photinus pyralis) (P08659 whole entry, looked up): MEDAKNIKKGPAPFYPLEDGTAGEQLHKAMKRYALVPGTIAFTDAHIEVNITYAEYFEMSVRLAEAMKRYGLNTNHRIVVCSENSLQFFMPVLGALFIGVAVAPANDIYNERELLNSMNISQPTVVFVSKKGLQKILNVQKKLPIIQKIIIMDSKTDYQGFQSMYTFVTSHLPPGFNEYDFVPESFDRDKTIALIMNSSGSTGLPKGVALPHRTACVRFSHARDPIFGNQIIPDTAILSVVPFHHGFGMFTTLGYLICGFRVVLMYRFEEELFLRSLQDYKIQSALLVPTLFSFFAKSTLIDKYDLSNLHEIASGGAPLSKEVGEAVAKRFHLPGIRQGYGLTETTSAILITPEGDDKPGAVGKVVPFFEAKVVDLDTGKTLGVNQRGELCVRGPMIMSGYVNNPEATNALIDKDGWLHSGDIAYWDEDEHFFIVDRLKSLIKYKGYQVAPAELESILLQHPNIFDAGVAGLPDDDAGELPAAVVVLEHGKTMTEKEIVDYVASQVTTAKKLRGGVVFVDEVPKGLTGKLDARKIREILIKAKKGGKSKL

For the molecule `COC(=O)C1=C(C)N(Cc2ccccc2)C2=C3C(=O)OCC[C@@H]3[C@@](O)(C(=O)OC)C(=O)N2[C@@H]1c1ccccc1`, the composite z-score in the assay with Albumin (Bos taurus) was -0.0298; in assay [2], 0.0182; in [3], -0.14; in assay [4], -0.085; in [5] it was 0.132; in assay [6], -0.186. Besides, the composite z-score in the assay with Sam68 (KHDRBS1) is -0.0394; in assay [7], 0.487; in assay [8], 0.325; in assay [9], 0.0356; in assay [10] it was 0.0787; in assay [11], 0.19. The composite z-score in [12] came out at 0.332; in [13], 0.384; in [14] it was 0.402; in the assay on Lefty1, 0.836; in assay [16], 0.0974. Further, the composite Z-score in assay [1] was -0.135 (inactive). Further, the z-score in [15] was 1.48; in assay [17], -0.653 (inactive).

For `C[C@@H]1CC[C@H]2C(=O)OC(Cc3ccccc3)CN2[C@H]1c1ccc(Br)cc1` (stereo not given in full), the composite z-score with Albumin (Bos taurus) was 0.525; in assay [2] it was -0.0362; in assay [3], -0.198; in [4] it was 0.186; in [5] it was 0.712; in assay [6] it was 0.509. In addition, the composite z-score is 0.64 in the assay on Sam68 (KHDRBS1); 0.257 in assay [7]; 0.494 in [8]; 0.227 in [9]; 0.238 in assay [10]; -0.0103 in assay [11]. Moreover, the composite z-score worked out at 0.853 in [12]; 0.329 in assay [13]; 0.867 in assay [14]; 0.789 in the assay with Lefty1; 0.339 in assay [16]. Also, the composite Z-score in [1] is -0.014 (inactive). Besides, the results for the z-score in assay [15] and in assay [17] were 1.57 and -0.679 (inactive), respectively.

As for `CCN1C(=O)[C@H]2[C@H]3[C@H](O)[C@H](O)CC(=NOC[C@@H](O)[C@H]4O[C@@H]5OC(C)(C)O[C@@H]5[C@H]4O)[C@@H]3CC[C@H]2C1=O`, the composite z-score with Albumin (Bos taurus) is 0.0226; in assay [2], -0.299; in [3], -0.0662; in assay [4], 0.343; in assay [5], 0.324; in assay [6], -0.203. Also, the composite z-score was -0.0334 in the assay on Sam68 (KHDRBS1); -0.736 in assay [7]; -0.406 in assay [8]; -0.072 in [9]; -0.144 in assay [10]; -0.212 in [11]. In addition, the composite z-score is -0.0432 in assay [12]; 0.387 in assay [13]; 0.383 in assay [14]; 0.0533 in the assay with Lefty1; -0.0038 in assay [16]. In addition, in assay [1], the composite Z-score is -0.485 (inactive). The z-score in assay [15] is -0.548; in assay [17] it was -0.819 (inactive).

`COC(=O)CC=C1c2ccccc2[C@H](OC)[C@H]1C`: the composite z-score with Albumin (Bos taurus) is -0.8; in [2] it was 0.0026; in assay [3], -0.0614; in assay [4] it was -0.36; in [5] it was -0.316; in [6], -0.441. In addition, the composite z-score with Sam68 (KHDRBS1) is -0.742; in assay [7], 0.523; in [8], -0.334; in assay [9] it was -0.706; in assay [10] it was -0.352; in assay [11], -0.102. In addition, the composite z-score in assay [12] was -0.479; in [13], -0.0211; in assay [14] it was 0.621; with Lefty1, 0.338; in [16], -0.488. Besides, in assay [1], the composite Z-score was 0.272 (inactive). For the same molecule, the z-score is -0.612 in [15] and 0.469 (inactive) in [17].

As for `O=C1[C@H]2[C@H]3[C@H](O)[C@H](O)CC(=NOCc4ccccc4)[C@@H]3CC[C@H]2C(=O)N1c1cccc(Oc2ccccc2)c1`, the composite z-score with Albumin (Bos taurus) is 0.446; in assay [2] it was -0.119; in assay [3], -0.147; in assay [4], 0.146; in assay [5], 0.536; in [6] it was 0.397. Moreover, the composite z-score in the assay on Sam68 (KHDRBS1) is 1.32; in assay [7] it was 0.0204; in assay [8], 0.335; in [9] it was 0.695; in assay [10], 0.452; in assay [11] it was 0.0881. Also, the composite z-score came to 0.96 in assay [12]; 0.248 in [13]; 0.184 in [14]; 0.687 with Lefty1; 0.315 in [16]. For the same molecule, the composite Z-score in assay [1] was 0.0894 (inactive). In addition, the z-score in [15] was 0.578; in [17], 0.245 (inactive).

In the case of `CC(C)CN1CCc2nc(-c3ccccc3)c3c(c2C1)CO[C@@H](C)C3`, the composite z-score was found to be 0.729 with Albumin (Bos taurus); 0.0636 in [2]; 0.0341 in assay [3]; 0.465 in [4]; 0.798 in [5]; 0.0322 in assay [6]. The composite z-score turned out to be 1.29 with Sam68 (KHDRBS1); 0.53 in assay [7]; 1.11 in assay [8]; 0.454 in [9]; 1.16 in assay [10]; 0.741 in assay [11]. In addition, the composite z-score in [12] stood at 0.756; in assay [13], 0.785; in assay [14] it was 0.525; in the assay with Lefty1, 0.923; in assay [16], 0.963. For the same molecule, the composite Z-score in assay [1] is -0.548 (inactive). Further, the z-score in assay [15] is 0.0232; in [17] it was -0.628 (inactive).

Regarding `O=C1[C@H]2[C@H]3[C@H](O)[C@H](O)CC(=NOCc4ccccc4)[C@H]3CC[C@H]2C(=O)N1C1CCCCC1`, the composite z-score with Albumin (Bos taurus) was 0.487; in [2] it was -0.0744; in assay [3], -0.14; in [4], 0.505; in assay [5], 0.596; in assay [6], -0.438. The composite z-score in the assay with Sam68 (KHDRBS1) came out at 0.734; in assay [7] it was 0.318; in assay [8], 0.921; in assay [9], 0.992; in assay [10] it was 0.944; in assay [11], 0.041. Also, the composite z-score in [12] was determined as 1; in assay [13] it was 0.28; in assay [14], 0.479; with Lefty1, 0.355; in assay [16] it was 0.971. Further, the composite Z-score in [1] is 0.447 (inactive). Besides, the z-score in [15] is 0.436; in assay [17] it was 0.18 (inactive).

As for `CO[C@H]1COC(=O)CCC[C@H](C)[C@H](OC)COC(=O)CC=C[C@@H]1C`, the composite z-score was -0.235 in the assay with Albumin (Bos taurus); -0.189 in assay [2]; -0.118 in assay [3]; -0.515 in [4]; -1.17 in assay [5]; -0.219 in assay [6]. The composite z-score with Sam68 (KHDRBS1) was -0.219; in assay [7] it was 1.15; in [8] it was -0.362; in assay [9] it was 1.03; in assay [10], -0.676; in [11], -0.0022. Also, the composite z-score in assay [12] was -1.52; in [13], 1.1; in assay [14], 1.13; with Lefty1, 0.987; in [16], -0.0108. For the same molecule, the composite Z-score in [1] is -0.348 (inactive). The values for the z-score in assay [15] and in [17] were -0.904 and -0.981 (inactive), respectively.
